According to PubChem BioAssay (NCATS):
Records with an inconclusive call do not appear. Activity calls are given as the source filed them. Calls follow the shape of the dose curve; as a rule, active = well fitted curve in the direction sought with a large enough effect; inconclusive = small, poorly fitted or top-dose-only effect, or another doubt; inactive = no such curve, though single readings can be large; an effect the other way counts as inactive or inconclusive.

Key:
[1] = COV-362 Cancer Cell Toxicity qHTS against the NCATS CANVASS Library (AID 1347352)
Outline: (§1)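 qHTS cytotoxicity: compounds tested in 11 concentrations on 1000 seeded cells per well over 72 h; bortezomib served as control; signal from CellTiter-Glo luminescence.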

[2] = A2780 Cisplatin Sensitive Ovarian Cancer Cell Toxicity qHTS against the NCATS CANVASS Library (AID 1347353); details: A2780 ovarian cancer viability, ATPLite luminescence, 72 h; at 46.1 µM (top of the series); also: nearly all actives have a fitted effect of over 60% in size
Outline: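 Seventy-two-hour exposure of cisplatin-sensitive A2780 ovarian cells to an 11-concentration qHTS series; cytotoxicity is inferred from loss of ATPLite luminescence. Bortezomib titration served as positive control.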

[3] = UWB1.289-WTBRCA1 Cancer Cell Toxicity qHTS against the NCATS CANVASS Library (AID 1347354)
Outline: as §1

[4] = HEK-293 Cancer Cell Toxicity qHTS against the NCATS CANVASS Library (AID 1347355); details: HEK-293 viability, CellTiter-Glo luminescence, 72 h; at 46.1 µM (top of the series); also: nearly all actives have a fitted effect of over 65% in size
Outline: as §1

[5] = HPAF-II 24hr Apoptosis Induction qHTS against the NCATS CANVASS Library (AID 1347356)
Outline: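 Apoptosis induction in HPAF-II pancreatic cancer cells is measured as caspase-3/7 luminescence after a 24-hour exposure to compounds.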

[6] = HEK293 18hr Apoptosis Induction qHTS against the NCATS CANVASS Library (AID 1347357)
Description: (§2) Natural products and their derivatives continue to be wellsprings of nascent therapeutic potential. However, many laboratories have limited resources for biological evaluation, leaving their previously isolated or synthesized compounds largely or completely untested. To address this issue, the Canvass library of natural products was assembled (https://tripod.nih.gov/canvass), in collaboration with academic and industry researchers, for quantitative high-throughput screening (qHTS) across a diverse set of cell-based and biochemical assays. The pure (>85% purity by liquid chromatography/mass spectrometry [LC/MS]) Canvass library of 346 natural products were submitted by 45 academic laboratories and companies around the world. […] The library was formatted into 1536-well plates and evaluated in 50 qHTS (in an 11-pnt concentration series) bioassays with broad scope of disease-relevant mechanisms. The resulting data set from 50 different assays was then systematically analyzed to identify overall trends and specific natural products with interesting biological activities. […] The luminescence is proportional to the amount of caspase activity in the assay reaction. […]
(§3) Cancer Cell Apoptosis Assay 1. […] Luminescence signal was acquired via the ViewLux plate reader (PerkinElmer) using a clear filter, 20 second exposure and 2x binning settings.

[7] = HPAF-II 12hr Apoptosis Induction qHTS against the NCATS CANVASS Library (AID 1347358)
Description: as §2, §3

[8] = HEK293 24hr Apoptosis Induction qHTS against the NCATS CANVASS Library (AID 1347359)
Outline: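 HEK293 cells (500/well, DMEM + 10% FBS) were exposed to compounds in an 11-point series for 24 hours at 37 degrees C, then caspase-3/7 activity was read by Caspase-Glo DEVD luciferase luminescence after 15 min.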

[9] = HPAF-II 18hr Apoptosis Induction qHTS against the NCATS CANVASS Library (AID 1347360)
Outline: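 Caspase-3/7 activation was measured with luminescent Caspase-Glo 3/7 reagent (15 min, RT) in HPAF-II cancer cells (500 cells/well). Before detection, cells had been treated for 18 h at 37 C with compounds (11 points).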

[10] = HEK293 12hr Apoptosis Induction qHTS against the NCATS CANVASS Library (AID 1347361)
Outline: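 HEK293 cells (500/well, DMEM + 10% FBS) were exposed to natural products across an 11-point series for 12 hours at 37 degrees C. Caspase-3/7 activity was then measured with DEVD luciferase luminescence after 15 min at room temperature.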

Measured: outcome

O=c1c(O)c(-c2ccc(O)c(O)c2)oc2cc(O)ccc12
inactive: [1] | [2] | [3] | [4] | [5] | [6] | [7] | [8] | [9] | [10]

C=C(C)[C@@H]1CC[C@]2(C(=O)O)CC[C@]3(C)[C@H](CC[C@@H]4[C@@]5(C)CC[C@H](O)C(C)(C)[C@@H]5CC[C@]43C)[C@@H]12
inactive: [5] | [6] | [7] | [8] | [9] | [10]
